Source: PubChem BioAssay (NCI)
Compounds without any hit were thinned out: in the full panel of roughly 79,000, 15% have a hit. Cut-off read from the data, not from the text of the source: active = growth inhibition above about 70%; inactive = the rest.

Assays:
[1] = NCI Yeast Anticancer Drug Screen. Data for the rad50 strain (AID 155);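 note: 0% = growth of vehicle-only cultures of the same strain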; conditions: S. cerevisiae rad50 strain growth inhibition; at 50.0 µM; hits give high values
How it was run: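 Vehicle-treated cultures provide the reference for the growth inhibition reported for compound-exposed, repair-deficient yeast.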

[2] = NCI Yeast Anticancer Drug Screen. Data for the mec2-1 strain (AID 157); conditions: S. cerevisiae mec2-1 strain, at 50.0 µM, hits give high values
How it was run: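 Readout is yeast growth inhibition, normalised to vehicle-treated controls, in the mec2-1 strain exposed to compound.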

[3] = NCI Yeast Anticancer Drug Screen. Data for the sgs1 mgt1 strain (AID 161);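 note: 0% = growth of cultures given vehicle only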; conditions: S. cerevisiae sgs1 mgt1 strain, at 50.0 µM, hits give high values
How it was run: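 Yeast cells carrying a defined DNA-repair defect were exposed to test compounds. Growth inhibition was measured relative to vehicle-treated controls.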

[4] = NCI Yeast Anticancer Drug Screen. Data for the cln2 rad14 strain (AID 165);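 note: 0% = growth equal to vehicle treated cultures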; conditions: S. cerevisiae cln2 rad14 strain, at 50.0 µM, hits give high values
How it was run: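 Relative to vehicle controls, growth inhibition of compound-treated cln2 rad14 yeast was recorded.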

[5] = NCI Yeast Anticancer Drug Screen. Data for the bub3 strain (AID 167); conditions: S. cerevisiae bub3 mutant strain, at 50.0 µM, hits give high values
How it was run: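 Mutant yeast screening strain plus compound; vehicle-treated cultures serve as the 0% inhibition reference.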

[6] = NCI Yeast Anticancer Drug Screen. Data for the mlh1 rad18 strain (AID 175); conditions: S. cerevisiae mlh1 rad18 strain growth inhibition; at 50.0 µM; hits give high values
How it was run: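 Test agents were incubated with a yeast strain of defined genotype (DNA damage repair defect). Inhibition of growth was derived by comparison with vehicle-exposed cultures.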

Measured: growth inhibition

Cc1ccnc(NC(=O)Nc2ccc(C)cc2[N+](=O)[O-])c1
inactive: [1] 18.4% | [2] 26.7% | [3] 20.4% | [4] 8.35% | [5] 18.1% | [6] 24%

NC(=S)N/N=C/c1ccncc1
inactive: [1] -25.8% | [2] -10.6% | [3] -17.6% | [4] -25.9% | [5] 9.35% | [6] -52.9%

S=C(SNC1CCCCC1)SNC1CCCCC1
inactive: [1] -65.5% | [2] -14.2% | [3] 4.25% | [4] -13.4% | [5] 9.35% | [6] 6.25%

O=C1c2cc3c(cc2C(=O)c2[nH]ncc21)OCO3
inactive: [1] 60.5% | [2] 30.4% | [3] 16.7% | [4] -20.2% | [5] 19.1% | [6] 17.2%

COc1ccc2c(c1)OC(C)(C)C(c1ccccc1)=C2c1ccc2c(c1)NCCO2
inactive: [1] 1% | [2] -2.35% | [3] 11.1% | [4] -38.5% | [5] -22.6% | [6] 32.2%

CC12CCC(/C(=C/N3CCCCC3)C1=O)C2(C)C (stereo unspecified)
inactive: [1] 12.8% | [2] 10.2% | [3] 1.75% | [4] -17.8% | [5] 22.4% | [6] 5.05%

CCOC(=O)Cc1ccc(-c2csc(Nc3ccc(Cl)cc3)n2)cc1
inactive: [1] 49.9% | [2] 22.4% | [3] 35% | [4] 24.2% | [5] 24.8% | [6] 48.9%

O=C(Nc1ncnc2c1ncn2C1CCC(CO)O1)c1ccccc1 (stereo unspecified)
inactive: [1] -1.35% | [2] 2.15% | [3] 3.7% | [4] 7.45% | [5] 14% | [6] 16.9%

CC(=O)OC1COC([n+]2cccc(C(N)=O)c2)C(OC(C)=O)C1OC(C)=O (stereo unspecified)
inactive: [1] -36.5% | [2] -22.7% | [3] -25.9% | [4] -32.6% | [5] -9.95% | [6] -20%

CC(=O)OC/C=C1/CC[C@H]2[C@@H]3CCC4=CC(=O)CC[C@]4(C)[C@H]3[C@@H](O)C[C@]12C
inactive: [1] 26.4% | [2] -4.25% | [3] 8.65% | [4] -31.4% | [5] 13.4% | [6] 26.9%

CC(Nc1ncccn1)Nc1ncccn1
inactive: [1] -6.4% | [2] 1.8% | [3] 7.75% | [4] -29.9% | [5] -1.95% | [6] -1.75%

O=S1(=O)CCC(Br)c2ccccc21 (stereo unspecified)
inactive: [1] -5% | [2] -0.25% | [3] 0.4% | [4] -38.5% | [5] 8.6% | [6] -12.5%

CC(=O)C(N=NC1CCC(S(=O)(=O)NB2N=CS2)CC1)C(=O)Nc1ccccc1C (stereo unspecified)
inactive: [1] -32.2% | [2] -1.05% | [3] -5.9% | [4] 16.5% | [5] 9.35% | [6] 15.4%

O=[N+]([O-])c1ccc(/C([O-])=C(\C(=S)Nc2ccccc2Cl)[n+]2ccccc2)cc1
inactive: [1] -7.5% | [2] 0.1% | [3] -6.95% | [4] -14.4% | [5] 2.35% | [6] 11.2%

CC12CCC(=O)N1[C@@H](c1ccccc1)[C@@H](c1ccccc1)O2 (stereo partly specified)
inactive: [1] 25.6% | [2] -12.6% | [3] -0.85% | [4] 15.4% | [5] 3.65% | [6] 5.9%

COc1ccc(/C=C\c2cc(OC)c(OC)c(OC)c2)cc1OCC(=O)O
inactive: [1] -5.95% | [2] -1.75% | [3] 13% | [4] 8.65% | [5] -10.4% | [6] -52.5%

COc1cc2c(c(OC)c1OC)C(=O)[C@H]1OC(=O)N[C@@H]21
inactive: [1] 8% | [2] 3.05% | [3] 5.2% | [4] 2.1% | [5] 12.9% | [6] -32%

O=C=Nc1cc(Cl)ccc1Cl
inactive: [1] 38.5% | [2] 21.8% | [3] 17.4% | [4] -24.4% | [5] 7.95% | [6] 28.9%

O=C(Nc1ccn(C2CCC(CO)O2)c(=O)n1)c1ccccc1 (stereo unspecified)
inactive: [1] 35.8% | [2] -3.05% | [3] -16.7% | [4] -23.8% | [5] 4.25% | [6] -7.55%

CC[O-].CC[O-].COc1ccc(C(=O)[CH-]C(C)=O)cc1OC.COc1ccc(C(=O)[CH-]C(C)=O)cc1OC.[Ti+4]
inactive: [1] -17.4% | [2] 18.5% | [3] -2.7% | [4] 9.85% | [5] 29.9% | [6] -10.3%

NC(=O)Nc1ccc(S(=O)(=O)c2ccc(N)cc2)cc1
inactive: [1] 0.5% | [2] -5.2% | [3] 12.5% | [4] -5.35% | [5] 4% | [6] -15.7%

CCN(CC)CCCNc1ccc([N+](=O)[O-])c2nc3ccccc3c(N)c12
inactive: [1] 21.4% | [2] -0.2% | [3] 15.8% | [4] 32.9% | [5] -17.1% | [6] 63.8%

CCCCCCC1NC(CCCCCC)N2C(CCCCCC)N12 (stereo unspecified)
inactive: [1] 28.9% | [2] 16.8% | [3] -2.15% | [4] 0% | [5] 21.6% | [6] -2.7%

Cc1cccc(-c2cccc(C)c2C)c1C
inactive: [1] -6.5% | [2] 4.75% | [3] -1.35% | [4] 11.7% | [5] 4.2% | [6] 16.1%

COc1ccc([N+](=O)[O-])cc1F
inactive: [1] 10.9% | [2] -12.8% | [3] 5.5% | [4] -6.9% | [5] 8.25% | [6] 31.8%

COC(=O)Nc1c2ccccc2c(NC(=O)OC)c2ccccc12
inactive: [1] -7.15% | [2] 13% | [3] 19.7% | [4] -88.8% | [5] 23.1% | [6] 0.75%

O=C(CN1C(=O)c2ccccc2C1=O)C(O)CN1C(=O)c2ccccc2C1=O (stereo unspecified)
inactive: [1] 2.5% | [2] 0.6% | [3] 2.05% | [4] 27.9% | [5] 11.4% | [6] 14.6%

CCOC(=O)/C(C)=C1\N=C(c2ccccc2)OC(=NC2CCCCC2)N1C1CCCCC1
inactive: [1] 9.95% | [2] -4.8% | [3] 0.3% | [4] 17.9% | [5] -4.55% | [6] 8.1%

O=C1CCC(c2ccccc2)(c2ccccc2)CC1
inactive: [1] 31.8% | [2] -24.6% | [3] -16.1% | [4] -15.5% | [5] 0.15% | [6] 17.5%

CCCCC1SCC(=O)N1c1nncs1 (stereo unspecified)
inactive: [1] 6.35% | [2] 24% | [3] 5.4% | [4] -3.8% | [5] 16.7% | [6] -3.2%

COc1ccc(C2c3cc4c(cc3OC(C)(OC)C2C)OCO4)c(OC)c1OC (stereo unspecified)
inactive: [1] -1.5% | [2] 5.8% | [3] -4.75% | [4] -19% | [5] -3.6% | [6] 22.1%

Cc1nc2scc(C)c2c(=S)[nH]1
inactive: [1] -0.85% | [2] 1.5% | [3] 6.75% | [4] -38.9% | [5] -11.8% | [6] -2.45%

Cc1ccc(CN2CCCCC2)o1
inactive: [1] 16.6% | [2] 3.2% | [3] 0.2% | [4] 1.1% | [5] 2.05% | [6] 7.5%

CC(=O)N/N=C/c1cccc([N+](=O)[O-])c1
inactive: [1] -6.25% | [2] 5.15% | [3] -4.55% | [4] -35.8% | [5] -19.9% | [6] -7.9%

OCCCNc1nc2cc(Cl)ccc2o1
inactive: [1] 9.2% | [2] 22.6% | [3] 16.1% | [4] -31.1% | [5] 7.9% | [6] -14.9%

Cc1cc(N(CCC#N)CCC#N)ccc1/C(N=Nc1ccc([N+](=O)[O-])cc1)=N\NC(=O)c1cc(Cl)ccc1O
inactive: [1] 18.9% | [2] 8.8% | [3] -5% | [4] 6.85% | [5] -26.4% | [6] 9.1%

O=C(CCCCC(=O)OC1CCCCC1)OC1CCCCC1
inactive: [1] -4.95% | [2] 3.65% | [3] -6.45% | [4] -60.3% | [5] -1.05% | [6] 10.8%

Cc1cc(=O)c2c(F)ccc(F)c2[nH]1
inactive: [1] 0% | [2] 4.5% | [3] 13.9% | [4] -36.4% | [5] -7.85% | [6] 12.7%

COc1cc2c(cc1OC)[C@H]1C(COC(=O)Nc3ccccc3)CN1CC2 (stereo partly specified)
inactive: [1] -28.9% | [2] -0.7% | [3] -42.7% | [4] -9.75% | [5] -30.6% | [6] -49.1%

CCN(CC)CCCCNc1ccnc(N)n1
inactive: [1] -8.65% | [2] -10.5% | [3] 2.7% | [4] -23.3% | [5] 18.2% | [6] 16%

CN(C(=O)c1ccccc1)C1CCCC(=O)CC1 (stereo unspecified)
inactive: [1] -2.35% | [2] -10% | [3] 8.25% | [4] 9.95% | [5] -13.6% | [6] -65%
